Our source for the Potency values is PubChem BioAssay (NCATS).

Inconclusive results are not listed. The source made the active and inactive calls. Calls come from the whole dose curve; as a rule, active = well fitted curve in the direction sought with a large enough effect; inconclusive = small, poorly fitted or top-dose-only effect, or another doubt; inactive = no such curve, though single readings can be large; an effect the other way counts as inactive or inconclusive.

The nature of assay [1]: Quantitative High-Throughput drug screen in 47 multiple myeloma cell lines against the NCATS MIPE library collection: KMM1_JCRB cell viability assay (AID 1918960). Note: nearly all actives have a fitted effect of over 30% in size. The gist of the method: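 ATP readout (CellTiter-Glo), 48 h drug incubation, 37 °C/5% CO2, 500 cells per well; normalisation to DMSO (100%) and media-only (0%) controls.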
The nature of assay [2]: Quantitative High-Throughput drug screen in 47 multiple myeloma cell lines against the NCATS MIPE library collection: KHM11_PLB cell viability assay (AID 1918962). Note: nearly all actives have a fitted effect of over 35% in size. The gist of the method:
(§1)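 Myeloma cell lines, 500 cells per well, exposed to MIPE 4.0 library compounds for 48 h at 37C, 5% CO2. Viability from ATP by CellTiter-Glo luminescence; normalised to DMSO (100%) and media-only (0%) wells.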

Assay [3] can be described thus: Quantitative High-Throughput drug screen in 47 multiple myeloma cell lines against the NCATS MIPE library collection: JIM3_ECACC cell viability assay (AID 1918963; note: nearly all actives have a fitted effect of over 35% in size). The gist of the method: as §1
Assay [4] is described as follows: Quantitative High-Throughput drug screen in 47 multiple myeloma cell lines against the NCATS MIPE library collection: JIM1_ECACC cell viability assay (AID 1918964). The method in brief: (§2)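 Approved and investigational drugs from MIPE 4.0 were added by pin tool to 500 cells per well. After 48 hours at 37C, ATP-based CellTiter-Glo luminescence indicated remaining viability.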

Assay [5] is described as follows: Quantitative High-Throughput drug screen in 47 multiple myeloma cell lines against the NCATS MIPE library collection: JJN3_DSMZ cell viability assay (AID 1918966; note: nearly all actives have a fitted effect of over 50% in size). The gist of the method: as §2
A short description of assay [6]: Quantitative High-Throughput drug screen in 47 multiple myeloma cell lines against the NCATS MIPE library collection: H1112_PLB cell viability assay (AID 1918967; note: nearly all actives have a fitted effect of over 30% in size). The gist of the method: as §2
Assay [7] can be described thus: Quantitative High-Throughput drug screen in 47 multiple myeloma cell lines against the NCATS MIPE library collection: Karpas417_ECACC cell viability assay (AID 1918961). To be noted: Karpas417 myeloma viability, CellTiter-Glo ATP luminescence, 48 h; viability (% of DMSO): at 45.8 µM (top of the series) unless noted. The method in brief:
as §1
For orientation: In ATP-based viability assays light output follows the ATP content of the culture.

Assay [8] is described as follows: Quantitative High-Throughput drug screen in 47 multiple myeloma cell lines against the NCATS MIPE library collection: INA6_PLB cell viability assay (AID 1918965; note: nearly all actives have a fitted effect of over 55% in size). The gist of the method: as §1
Assay [9] is described as follows: Quantitative High-Throughput drug screen in 47 multiple myeloma cell lines against the NCATS MIPE library collection: Karpas25_ECACC cell viability assay (AID 1918968; note: nearly all actives have a fitted effect of over 35% in size). The method in brief:
as §2

A short description of assay [10]: Quantitative High-Throughput drug screen in 47 multiple myeloma cell lines against the NCATS MIPE library collection: KMS27_JCRB cell viability assay (AID 1918970). Note: nearly all actives have a fitted effect of over 30% in size. The method in brief:
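Each line is seeded at 500 cells per well and treated with library compounds for 48 hours under 37 °C, 5% CO2. CellTiter-Glo is then added for 5 min at room temperature before median relative luminescence is recorded.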
Potency is the fitted concentration of half-maximal effect.

With `NC[C@H](O)c1ccc(O)c(O)c1`, the Potency entry in assay [1], in [2], in assay [3], in assay [4] and in assay [6] was “inactive” each time. Also, in [5], the Potency is 4.18 µM (active).

As for `C[C@]1(c2nc3c(C(N)=O)cccc3[nH]2)CCCN1`, the Potency result in [1] was “inactive”. In addition, the Potency in assay [2] is 18.7 µM (active).

Regarding `CC[C@H](Nc1ncnc2nc[nH]c12)c1nc2cccc(F)c2c(=O)n1-c1ccccc1`, the Potency entry in assay [1] and in assay [7] was “inactive” each time. Moreover, the Potency was 4.69 µM (active) in [2]; 16.6 µM (active) in assay [3]; 13.2 µM (active) in assay [8]; 10.5 µM (active) in [5]; 2.64 µM (active) in [6]; 11.8 µM (active) in [9].

`Cc1n[nH]c(C)c1Cc1sc2c(c1C(=O)N1C[C@H](O)CO1)c(=O)n(C)c(=O)n2CC(C)C`: the figures for the Potency in assay [1] and in assay [7] were 0.0118 µM (active) and 20.9 nM (active), respectively. For the same compound, the Potency entry in assay [2], in [3], in assay [4], in assay [6] and in assay [9] was “inactive” each time.

For `O=C(Nc1nc2ccccc2n1CCN1CCOCC1)c1cccc([N+](=O)[O-])c1`, the Potency was 5.26 µM (active) in [1]; 4690 nM (active) in assay [7]; 5.26 µM (active) in assay [4]; 20.9 µM (active) in assay [5]; 7.43 µM (active) in assay [10]. Moreover, the Potency result in [3], in [6] and in [9] was “inactive” each time.

As to `O=c1n(CCCN2CCN(c3cccc(Cl)c3)CC2)nc2ccccn12`, the Potency entry in [1], in assay [2], in assay [3], in [4] and in assay [6] was “inactive” throughout.

On to `CCN(c1ccccc1)c1cc(NC)[n+](C)c(C)n1`, for which the Potency entry in [1], in assay [3], in assay [4], in assay [8] and in [6] was “inactive” throughout. The Potency in [2] is 0.235 µM (active); in [10] it was 6.62 µM (active).

With `O=c1[nH]c(-c2ccc(C(F)(F)F)cc2)nc2c1CSCC2`, the Potency entry in [1], in assay [3], in [4] and in assay [10] was “inactive” throughout. Besides, the Potency in assay [9] was 18.7 µM (active).

As for `NC(=O)c1ccc(-c2nc(-c3ccc4c(c3)OCO4)c(-c3ccccn3)[nH]2)cc1`, the Potency in [1] was 1.66 µM (active); in assay [5], 0.0042 µM (active). Besides, the Potency entry in assay [3] and in assay [6] was “inactive” throughout.

For `CCOC(=O)N1CCC(=C2c3ccc(Cl)cc3CCc3cccnc32)CC1`, the Potency entry in [1], in assay [3], in [4], in assay [6] and in [9] was “inactive” in each case.

Consider `N=c1nc(N2CCCCC2)cc(N)n1O`, for which the Potency entry in assay [1], in assay [3], in assay [4], in assay [6] and in assay [10] was “inactive” each time. Besides, the figures for the Potency in assay [8] and in assay [9] were 23.5 µM (active) and 26.4 µM (active), respectively.

Regarding `NC(=O)c1cnccn1`, the Potency entry in assay [1], in assay [3], in assay [4], in assay [8], in assay [5] and in assay [9] was “inactive” throughout.

For the compound `CC(=O)Oc1ccccc1C(=O)O`, the Potency result in [1], in [9] and in [10] was “inactive” each time. In [6], the Potency was 7.43 µM (active).

On to `c1ccc(-c2nn3c(c2-c2ccnc4cc(OCCN5CCOCC5)ccc24)CCC3)nc1`, for which the Potency result in [1], in assay [3] and in [10] was “inactive” each time. The Potency in assay [6] is 4.18 µM (active).

Turning to `CC1(C)CNc2cc(NC(=O)c3cccnc3NCc3ccncc3)ccc21`, the Potency entry in [1], in assay [2] and in [3] was “inactive” each time. For the same compound, the Potency in [9] was 2.09 µM (active).

Turning to `Nc1nc2ccc(OC(F)(F)F)cc2s1`, the Potency entry in assay [1], in assay [2], in assay [3], in [6] and in assay [9] was “inactive” throughout. In addition, the Potency in assay [5] is 16.6 µM (active).

In the case of `Cc1cc(SCc2sc(-c3ccc(C(F)(F)F)cc3)nc2C)ccc1OCC(=O)O`, the Potency entry in [1] and in [6] was “inactive” throughout. Moreover, the Potency in assay [3] and in [8] was 18.7 µM (active) each time.

`O=C(C=Cc1ccc(/C=C/C(=O)Nc2ccc(C3=NCCN3)cc2)cc1)Nc1ccc(C2=NCCN2)cc1`: the Potency result in assay [1], in [3], in assay [6], in assay [9] and in assay [10] was “inactive” in each case.

For the compound `Cc1cccc(-c2[nH]c(C(C)(C)C)nc2-c2ccc3nccnc3c2)n1`, the Potency in [1] is 4.69 µM (active); in assay [3], 2.64 µM (active); in assay [4], 6.62 µM (active); in [5] it was 18.7 µM (active); in assay [6], 5.26 µM (active); in assay [9], 1.32 µM (active).

As for `CC(=O)NC(C)c1ccc(Oc2ccc(OC(C)C)cc2)cc1` (centres undefined), the Potency was 2.64 µM (active) in assay [1]; 3.32 µM (active) in assay [3]; 16.6 µM (active) in assay [5]; 2.96 µM (active) in assay [6]; 3.72 µM (active) in [9]. In addition, the Potency entry in assay [4] is “inactive”.

With `Cc1cccc(-c2nn(C(=S)Nc3ccccc3)cc2-c2ccnc3ccccc23)n1`, the Potency result in assay [1] was “inactive”. Also, the Potency in [3] was 13.2 µM (active); in [6], 16.6 µM (active).

Regarding `COc1cc2c(cc1OC)CN(CCc1ccc(NC(=O)c3cccc4c(=O)c5cccc(OC)c5[nH]c34)cc1)CC2`, the Potency entry in [1] and in assay [4] was “inactive” each time. In addition, the Potency in assay [3] is 6.62 µM (active).

For the compound `Clc1ccc(Nc2nnc(Cc3ccncc3)c3ccccc23)cc1`, the Potency entry in [1], in assay [4] and in assay [10] was “inactive” each time. For the same compound, the Potency in [3] was 20.9 µM (active); in assay [8], 16.6 µM (active).

Consider `COc1ccc(C2=N[C@H](c3ccc(Cl)cc3)[C@H](c3ccc(Cl)cc3)N2C(=O)N2CCNC(=O)C2)c(OC(C)C)c1`, for which the Potency entry in assay [1] is “inactive”. Moreover, the Potency in [3] and in assay [6] was 18.7 µM (active) each time.

Consider `Cc1cn[nH]c1`, for which the Potency is 0.526 µM (active) in assay [1]; 1.48 µM (active) in assay [5]; 6.62 µM (active) in assay [6]; 0.59 µM (active) in assay [9]; 0.264 µM (active) in [10].

Regarding `OC(CN1CCC(Cc2ccc(F)cc2)CC1)c1ccc(Cl)cc1` (centres undefined), the Potency result in [1], in assay [3], in [6] and in [10] was “inactive” throughout.

For the compound `CNC[C@H](O)c1cccc(O)c1`, the Potency in assay [1] was 5.26 µM (active); in assay [9] it was 4.69 µM (active). The Potency entry in assay [3], in assay [6] and in assay [10] was “inactive” throughout.

In the case of `CC1(C)Cc2c(-c3ccccc3)c(-c3ccc(Cl)cc3)c(CC(=O)O)n2C1`, the Potency is 2.35 µM (active) in assay [1] and 20.9 µM (active) in assay [5].
